Screens (PubChem)
LmPK inh – qHTS Assay for Inhibitors of Leishmania Mexicana Pyruvate Kinase (LmPK). Q27686. 290,000 tested, 0.37% active. AID 1721, 2009. Potency, µM (titrated, usually from 57.5 µM), for the others: top-dose activity change, negative = inhibition, hits mostly inhibitors. purified LmPK, Kinase-Glo ATP luminescence, 1 h; further: potency means the concentration at half of the fitted maximal effect; on the % scale 0 is the no-effect control and ±100 the full control effect
Target sequence (Q27686 whole entry, looked up): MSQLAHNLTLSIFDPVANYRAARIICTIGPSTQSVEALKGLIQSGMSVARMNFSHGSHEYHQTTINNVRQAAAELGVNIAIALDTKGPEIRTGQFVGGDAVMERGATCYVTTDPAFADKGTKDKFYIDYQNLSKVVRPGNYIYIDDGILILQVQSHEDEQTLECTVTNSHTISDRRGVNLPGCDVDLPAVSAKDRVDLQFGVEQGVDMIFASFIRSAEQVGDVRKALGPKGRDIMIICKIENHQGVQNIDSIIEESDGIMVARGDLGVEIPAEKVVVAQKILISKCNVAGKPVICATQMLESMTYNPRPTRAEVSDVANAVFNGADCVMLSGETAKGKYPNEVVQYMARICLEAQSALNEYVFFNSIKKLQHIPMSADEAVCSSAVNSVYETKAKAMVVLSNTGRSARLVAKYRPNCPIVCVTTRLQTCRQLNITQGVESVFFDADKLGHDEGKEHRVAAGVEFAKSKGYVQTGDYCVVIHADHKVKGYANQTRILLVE
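Pyruvate kinase activity monitored as ATP production (luciferase luminescence). Conditions: 0.1 nM enzyme, 0.5 mM PEP, 0.1 mM ADP, 1 h, RT; normalized against uninhibited and no-enzyme wells.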
TbPYK inhibitor – qHTS of Trypanosoma Brucei Inhibitors; pyruvate kinase (Trypanosoma brucei), Q57TT1; TbPYK enzyme, Kinase-Glo Plus ATP luminescence, 45 min; Potency, µM (titrated, usually from 76.8 µM), without a hit: at the top dose activity, negative = inhibition, usual class: inhibitors; 410,000 tested, 0.12% active; further: potency means the concentration at half of the fitted maximal effect; on the % scale 0 is the no-effect control and ±100 the full control effect; nearly all actives have a fitted effect of over 50% in size
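Luminescent Kinase-Glo Plus end-point after 45 min room-temperature reaction of T. brucei pyruvate kinase started with 130 uM ADP (final). Buffer TEA 50 mM pH 7.2 with KCl, MgCl2, BSA, Tween-20; titration-based qHTS with fitted concentration-effect curves.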
Shiga inhibitor – A qHTS for Small Molecule Inhibitors of Shiga Toxin; Vero cells, Shiga toxin protein synthesis inhibition reporter; inhibition, % at 38.7 µM; 290,000 tested, 9.2% active; in the data active means inhibition mostly above about 28%, no sharp cut-off; inactive means mostly below about 43%; further: 0% is about no effect
CHX counter – Cycloheximide Counterscreen for Small Molecule Inhibitors of Shiga Toxin. AID 2314, 2010. max response, %. 300,000 tested, 12% active. cell reporter, cycloheximide protein synthesis inhibition counterscreen; in the data active means max response mostly above about 13%, no sharp cut-off; inactive means mostly below about 14%; further: read at 38.3 µM for the half of the compounds with a filed dose; 0% is about no effect
Giardia FBPA inh – qHTS Assay for Inhibitors of Fructose-1,6-bisphosphate Aldolase from Giardia Lamblia; 290,000 tested, 0.71% active; purified Giardia FBPA; Potency, µM (series often up to 59.6 µM), for inactives: at the top dose activity, negative = inhibition, most hits filed as inhibitors; further: potency means the concentration at half of the fitted maximal effect; on the % scale 0 is the no-effect control and ±100 the full control effect; nearly all actives have a fitted effect of over 55% in size
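Giardia FBPA (40 nM reagent) was preincubated 10 min at RT with compound (up to 57.5 uM final), then substrate plus GAPDH/TPI/NAD/arsenate coupling system with diaphorase/resazurin was added; resorufin fluorescence (525/598 nm) was read after 20 min.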
RE007 growth inh – qHTS Assay for Inhibitors of the HIV-1 protein Vpr. S. pombe RE007 Vpr strain, BacTiter-Glo ATP luminescence, 24 h. Potency, µM (top dose mostly 92.2 µM), inactives show at the top dose activity change, negative = less growth, hits mostly inhibitors. 360,000 tested, 0.21% active; active means well fitted falling curve with a large enough effect; inconclusive means small, poorly fitted or top-dose-only effect; inactive means no such curve, though single readings can be large or run the other way; further: potency means the concentration at half of the fitted maximal effect; on the % scale 0 is the no-effect control and ±100 the full control effect; nearly all actives have a fitted effect of over 50% in size
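Fission yeast strain RE007, carrying one chromosomally integrated HIV-1 vpr copy, was seeded at OD 0.01 in PMG+AL medium with 23 nL pinned compound. After 24 h at 30 °C and 99% humidity, viability was read by BacTiter-Glo luminescence.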
* = called active by the depositor; [ ] = dose if it differs, or a comment. The entries come from a sample that favours hits as a whole. Unless noted, the call rests on the fitted dose curve; in most records, active means well fitted curve in the direction sought with a large enough effect; inconclusive means small, poorly fitted or top-dose-only effect, or another doubt; inactive means no such curve, though single readings can be large; an effect the other way counts as inactive or inconclusive.

What do the screens show for `OC1C2COC(O2)[C@H](O)C1O` (some centres undefined)?
Giardia FBPA inh: -2%

How did CC(=NNC(=S)N1CCN(c2ccccn2)CC1)c1nccs1 do in these assays?
TbPYK inhibitor: inconclusive; RE007 growth inh: 35µM*

How did COc1cccc(N=CC=C2OC(C)(C)C(C)(C)O2)c1 do in these assays?
LmPK inh: -11%; TbPYK inhibitor: -2%; Shiga inhibitor: 87*; CHX counter: 49*; Giardia FBPA inh: -21%; RE007 growth inh: -4%

Results for S=C(NCCc1ccccc1)NN=C1CCCCCC1 ?
LmPK inh: 2%; TbPYK inhibitor: 0%; Shiga inhibitor: 78*; CHX counter: 54*; Giardia FBPA inh: -8%; RE007 growth inh: 36%

What do the screens show for `CN(C)CCN(C(=O)CN1C(=O)c2ccccc2C1=O)c1nc2cc3c(cc2s1)OCO3`?
LmPK inh: 5%; TbPYK inhibitor: 2%; Shiga inhibitor: 49; CHX counter: 27*; Giardia FBPA inh: -24%; RE007 growth inh: inconclusive

Results for O=C(O)c1ccccc1C(=O)N1N=C(c2ccccc2)CC1c1ccccc1O (centres undefined) ?
LmPK inh: -6%; TbPYK inhibitor: -2%; Shiga inhibitor: 67*; CHX counter: 52*; Giardia FBPA inh: 11%; RE007 growth inh: 13%

Results for Oc1ccccc1-c1nnc(COc2ccc(Cl)cc2Cl)o1 ?
LmPK inh: 1%; TbPYK inhibitor: -17%; Shiga inhibitor: 74*; CHX counter: 45*; Giardia FBPA inh: 1%; RE007 growth inh: -4%

What do the screens show for `Nc1c(C(=O)Nc2ccc(Cl)cc2F)sc2nc(-c3cccs3)ccc12`?
TbPYK inhibitor: -1%

What do the screens show for `CC(=O)C(/C=N/c1cc(-c2ccc(C)cc2)nn1-c1ccccc1)=C(\C)O`?
LmPK inh: 5%; TbPYK inhibitor: -3%; Shiga inhibitor: 93*; CHX counter: 56*; Giardia FBPA inh: -4%; RE007 growth inh: -4%

Results for COc1cccc(/C=C2/SC(=S)N(CCCC(=O)Nc3ccc(O)cc3)C2=O)c1 ?
LmPK inh: 0%; TbPYK inhibitor: 1%; Shiga inhibitor: 44*; CHX counter: 27*; RE007 growth inh: 0%

Results for COc1cccc(C2N=C(c3ccccc3C)NO2)c1OC (centres undefined) ?
LmPK inh: 5%; TbPYK inhibitor: 2%; Shiga inhibitor: 51*; CHX counter: 27*; Giardia FBPA inh: -20%; RE007 growth inh: -18%

Results for Cc1[nH]c2ccccc2c(=O)c1CN(C)Cc1ccccc1 ?
LmPK inh: -4%; TbPYK inhibitor: 0%; Shiga inhibitor: 49; CHX counter: 27*; Giardia FBPA inh: -2%; RE007 growth inh: -2%

How did Cc1ccccc1Cn1c2ccccc2c2cnn(CC(=O)NCCc3ccc(Cl)cc3)c(=O)c21 do in these assays?
TbPYK inhibitor: -2%

How did O=C(NCc1ccc2c(c1)CCO2)Nc1ccccc1 do in these assays?
LmPK inh: 0%; TbPYK inhibitor: -18%; Shiga inhibitor: 54*; CHX counter: 61*; Giardia FBPA inh: 0%; RE007 growth inh: 3%

How did Cc1ccc(/C=C/C(=O)NCc2ccc(S(N)(=O)=O)cc2)o1 do in these assays?
LmPK inh: -2%; TbPYK inhibitor: 10µM*; Shiga inhibitor: -5; CHX counter: -4; Giardia FBPA inh: -20%; RE007 growth inh: -6%

How did O=C(NCc1cccc(Br)c1)c1cnn(-c2ccc(F)cc2)c1-n1cccc1 do in these assays?
TbPYK inhibitor: -7%

How did Cc1cc(=O)oc2cc(NC(=O)Cc3ccccc3[N+](=O)[O-])ccc12 do in these assays?
LmPK inh: 0%; TbPYK inhibitor: 1%; Shiga inhibitor: 8; CHX counter: -2; Giardia FBPA inh: -2%; RE007 growth inh: 3%

Results for O=c1c(-c2ccccc2)nc2cnc(Oc3ccccc3)nc2n1Cc1cccs1 ?
TbPYK inhibitor: -1%; Giardia FBPA inh: 2%

What do the screens show for `CCOc1ccc(CNC(=O)C2CCN(C3=NS(=O)(=O)C(c4ccc(C)cc4)=C3CC)CC2)cc1`?
TbPYK inhibitor: 1%

What do the screens show for `COc1nc(C)ccc1-c1noc(-c2ccccn2)n1`?
LmPK inh: 22µM*; TbPYK inhibitor: -5%; Shiga inhibitor: 144*; CHX counter: 57*; Giardia FBPA inh: 18%; RE007 growth inh: 1%

Results for Cc1ccc(NC(=O)Cn2nc(C)c3nn(-c4ccc(Cl)cc4)c(C)c3c2=O)cc1C ?
TbPYK inhibitor: -11%

How did O=C(Nc1cccc(O)c1)c1cc(-c2ccco2)on1 do in these assays?
LmPK inh: inconclusive; TbPYK inhibitor: -4%; Shiga inhibitor: 49*; CHX counter: 22*; Giardia FBPA inh: 0%; RE007 growth inh: -15%

Results for O=C(N/N=C/c1ccco1)c1cc(-c2cccc3ccccc23)n[nH]1 ?
LmPK inh: -1%; TbPYK inhibitor: -5%; Shiga inhibitor: 58*; CHX counter: 26*; Giardia FBPA inh: 0%; RE007 growth inh: -5%

What do the screens show for `S=C(NCc1ccccc1)NNc1ccccc1`?
LmPK inh: 6%; TbPYK inhibitor: -1%; Shiga inhibitor: 12; CHX counter: -4; Giardia FBPA inh: inconclusive; RE007 growth inh: -20%

What do the screens show for `CC(=C/c1ccco1)/C=N/NC(=O)CSc1nnc(SCc2ccc(C)cc2)s1`?
LmPK inh: 1%; TbPYK inhibitor: -6%; Shiga inhibitor: 33*; CHX counter: 45*; Giardia FBPA inh: -26%; RE007 growth inh: -3%

How did CCOc1ccc(NC(=O)c2oc3ccccc3c2NC(=O)Cc2cccs2)cc1 do in these assays?
TbPYK inhibitor: -6%

How did CSCC(=O)N1CCC(n2nccc2NC(=O)CCc2ccccc2)CC1 do in these assays?
LmPK inh: -7%; TbPYK inhibitor: -7%; Shiga inhibitor: -9; CHX counter: -9; RE007 growth inh: -3%

What do the screens show for `Cc1ccc(CC2C(=O)N(c3nc(C)cc(C)n3)C(=O)C2C)cc1` (centres undefined)?
LmPK inh: 5%; TbPYK inhibitor: 6%; Shiga inhibitor: 18; CHX counter: -1; Giardia FBPA inh: 7%; RE007 growth inh: 6%

Results for CCC/C=N/Nc1nc2ccccc2s1 ?
LmPK inh: -12%; TbPYK inhibitor: 3%; Shiga inhibitor: 108*; CHX counter: 35*; Giardia FBPA inh: -5%; RE007 growth inh: -13%
